The panel holds about 83,000 compounds, 20% with a hit somewhere; the sample as a whole holds those more often.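 Results are percent growth after 48 hours of single-concentration exposure. 100 means growth as in untreated cells, lower positive values show inhibition; negative values down to -100 show cell death.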 A number with no mark means an inactive call. The source made the active and inactive calls. The calls were made as follows: active = growth percent below 10; inactive = the rest.

The record followed here is PubChem BioAssay (NCI).

Among the test systems are HCT-15 colon; HT29 colon; SNB-75 CNS; SNB-19 CNS; U251 CNS; PC-3 prostate; SK-MEL-5 melanoma; UACC-62 melanoma; LOX IMVI melanoma; SK-MEL-28 melanoma; SK-MEL-2 melanoma; EKVX NSCLC; SN12C renal; UO-31 renal; TK-10 renal; ACHN renal; CAKI-1 renal; A498 renal; CCRF-CEM leukemia; MOLT-4 leukemia.
What all share (test): NCI-60 one-dose screen, 48 h (100 = growth as untreated, 0 = no growth, -100 = all killed)
Common to all, as to settings: 10 µM unless noted

On to `c1csc(-c2cn3nc(-c4c[nH]c5ccccc45)sc3n2)c1`, for which the growth in the assay with HCT-15 colon was 21.6%; in the assay with HT29 colon, 6.1% (active); in the assay with SNB-75 CNS, -4.32% (active); with SNB-19 CNS it was 28.7%; in the assay with U251 CNS it was 23.7%; in the assay with PC-3 prostate, 26.5%. The growth with SK-MEL-5 melanoma was 19.5%; in the assay with UACC-62 melanoma it was 32.5%; in the assay on LOX IMVI melanoma, 28.8%; in the assay with SK-MEL-28 melanoma, 48.5%; in the assay with SK-MEL-2 melanoma it was 37.2%; in the assay on EKVX NSCLC, 36%. In addition, the growth in the assay with SN12C renal was 34.2%; in the assay with UO-31 renal, 30.7%; with TK-10 renal, 50.5%; in the assay with ACHN renal, 42.2%; in the assay with CAKI-1 renal, 29.8%; with A498 renal it was 20.8%. The growth with CCRF-CEM leukemia is 10.7%; in the assay with MOLT-4 leukemia, 27.2%.

As to `CCOC(=O)c1cn2ncnc(Oc3ccc(NC(=O)NC4CC4)c(Cl)c3)c2c1C`, the growth with HCT-15 colon is 81.7%; in the assay with HT29 colon it was 95.1%; with SNB-75 CNS it was 83.8%; with SNB-19 CNS, 89%; with U251 CNS, 80.7%; with PC-3 prostate it was 89.2%. Also, the growth in the assay on SK-MEL-5 melanoma is 88.7%; with UACC-62 melanoma it was 77.8%; in the assay on LOX IMVI melanoma, 85.4%; with SK-MEL-28 melanoma it was 107%; in the assay with SK-MEL-2 melanoma, 110%; in the assay with EKVX NSCLC it was 89.8%. Further, the growth was 79.9% in the assay with SN12C renal; 65.3% in the assay with UO-31 renal; 113% in the assay on TK-10 renal; 96.4% in the assay with ACHN renal; 101% in the assay on CAKI-1 renal; -0.592% (active) with A498 renal. The growth with CCRF-CEM leukemia was 89.2%; in the assay with MOLT-4 leukemia it was 88.8%.

Turning to `CN(C)/C(N)=N/N=C(\c1ccccc1)c1ccccn1`, the growth in the assay with HCT-15 colon was 90.5%; in the assay on HT29 colon, 110%; with SNB-75 CNS, 101%; in the assay with SNB-19 CNS, 106%; in the assay on U251 CNS it was 96.7%; in the assay with PC-3 prostate it was 81.5%. Also, the growth in the assay with SK-MEL-5 melanoma was 95.5%; with UACC-62 melanoma, 105%; with LOX IMVI melanoma, 93%; with SK-MEL-28 melanoma, 113%; in the assay with SK-MEL-2 melanoma, 106%; in the assay with EKVX NSCLC, 112%. Besides, the growth in the assay with SN12C renal was 99.4%; in the assay on UO-31 renal, 83.6%; in the assay with TK-10 renal it was 94.6%; in the assay with ACHN renal, 95.7%; in the assay with CAKI-1 renal, 97.1%; in the assay on A498 renal, 105%. Besides, the growth was 81.4% in the assay with CCRF-CEM leukemia and 91.5% in the assay on MOLT-4 leukemia.

Turning to `O=C(O)c1cn(C2CC2)c2cc(N3CCN(C(=O)N/N=C/c4cccc5ccccc45)CC3)c(F)cc2c1=O`, the growth is 97.9% in the assay with HCT-15 colon; 105% in the assay on HT29 colon; 97% with SNB-75 CNS; 85.9% with SNB-19 CNS; 100% in the assay with U251 CNS; 105% in the assay with PC-3 prostate. The growth was 94% with SK-MEL-5 melanoma; 88.7% in the assay with UACC-62 melanoma; 67.8% in the assay with LOX IMVI melanoma; 98.1% with SK-MEL-28 melanoma; 101% in the assay on SK-MEL-2 melanoma; 102% in the assay with EKVX NSCLC. In addition, the growth in the assay on SN12C renal is 96.6%; with UO-31 renal it was 80.1%; in the assay on TK-10 renal, 94.1%; in the assay on ACHN renal, 101%; with CAKI-1 renal it was 90.1%; in the assay on A498 renal, 86.1%. Besides, the values for the growth in the assay with CCRF-CEM leukemia and with MOLT-4 leukemia were 112% and 100%, respectively.

With `Cc1ccc(O)c(NC(=O)c2cccc(Nc3ccnc(C(F)(F)F)c3)c2)c1`, the growth in the assay on HCT-15 colon was 80%; in the assay on HT29 colon it was 101%; in the assay with SNB-75 CNS it was 85%; in the assay with SNB-19 CNS, 90.5%; in the assay with U251 CNS, 83.6%; with PC-3 prostate, 68%. The growth in the assay on SK-MEL-5 melanoma was 20.7%; with UACC-62 melanoma, 30.8%; in the assay with LOX IMVI melanoma it was 66.9%; with SK-MEL-28 melanoma, 100%; with SK-MEL-2 melanoma, 82.7%; in the assay with EKVX NSCLC, 41.7%. Also, the growth with SN12C renal is 39.9%; with UO-31 renal it was 29.3%; in the assay on TK-10 renal, 92.2%; in the assay on ACHN renal, 57.8%; in the assay with CAKI-1 renal it was 41.6%; with A498 renal, 96.1%. Besides, the growth in the assay with CCRF-CEM leukemia is -1.16% (active); with MOLT-4 leukemia, -4.89% (active).

For the compound `O=Nc1ccc(NC(=O)Nc2ccc([N+](=O)[O-])cc2)cc1`, the growth with HCT-15 colon was 83.2%; with HT29 colon it was 100%; in the assay with SNB-75 CNS, 96.4%; with SNB-19 CNS, 107%; in the assay on U251 CNS, 92.5%; with PC-3 prostate it was 72.2%. Also, the growth with SK-MEL-5 melanoma was 86.7%; in the assay on UACC-62 melanoma it was 76.9%; in the assay with LOX IMVI melanoma it was 88.8%; in the assay on SK-MEL-28 melanoma, 108%; with SK-MEL-2 melanoma, 116%; with EKVX NSCLC it was 96%. Moreover, the growth was 94.9% in the assay on SN12C renal; 85.8% in the assay on UO-31 renal; 99.7% in the assay on TK-10 renal; 94.7% in the assay with ACHN renal; 97.1% with CAKI-1 renal; 84% in the assay on A498 renal. For the same compound, the growth in the assay with CCRF-CEM leukemia is 68.4%; with MOLT-4 leukemia, 88.6%.

With `O=[N+]([O-])c1ccccc1Nc1ccc2ccccc2c1`, the growth with HCT-15 colon was 93.5%; in the assay with HT29 colon, 94.1%; in the assay with SNB-75 CNS it was 62.9%; in the assay on SNB-19 CNS, 89.8%; in the assay on U251 CNS, 92.7%; in the assay on PC-3 prostate, 92.3%. For the same compound, the growth with SK-MEL-5 melanoma is 98.6%; in the assay with UACC-62 melanoma, 79.5%; in the assay on LOX IMVI melanoma, 92.5%; with SK-MEL-28 melanoma it was 101%; in the assay on SK-MEL-2 melanoma it was 104%; with EKVX NSCLC, 87.7%. Further, the growth is 98.9% with SN12C renal; 59.4% in the assay on UO-31 renal; 99.7% in the assay on TK-10 renal; 99.2% in the assay on ACHN renal; 78.3% in the assay on CAKI-1 renal; 59.9% in the assay on A498 renal. Moreover, the growth in the assay with CCRF-CEM leukemia is 92.3%; in the assay on MOLT-4 leukemia, 76.8%.

For the compound `CC(=O)c1ccc(-n2cc(CN3CCN(c4cc5c(cc4F)c(=O)c(C(=O)O)cn5C4CC4)CC3)nn2)cc1`, the growth with HCT-15 colon is 93.8%; in the assay with HT29 colon it was 90.8%; in the assay with SNB-75 CNS it was 92.7%; in the assay on SNB-19 CNS, 98.2%; in the assay with U251 CNS it was 98.4%; with PC-3 prostate, 83.9%. The growth in the assay with SK-MEL-5 melanoma is 84.3%; with UACC-62 melanoma it was 90.5%; in the assay on LOX IMVI melanoma, 55.4%; in the assay with SK-MEL-28 melanoma, 99.3%; in the assay on SK-MEL-2 melanoma, 96.4%; in the assay with EKVX NSCLC it was 88.5%. Further, the growth with SN12C renal was 103%; in the assay on UO-31 renal, 63.1%; in the assay with TK-10 renal, 103%; with ACHN renal, 96.7%; in the assay with CAKI-1 renal, 87.8%; in the assay with A498 renal it was 76.7%. Further, the growth was 111% with CCRF-CEM leukemia and 102% with MOLT-4 leukemia.
